Results: PubChem BioAssay (NCI)
Compounds without any hit were thinned out: in the full panel of roughly 83,000, 20% have a hit.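 Step 1: grow cells in 96-well plates. Step 2: add test compound at a single concentration. Step 3: incubate 48 h. Step 4: record percent growth.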 Values without a mark were called inactive. Active and inactive are the calls of the source. Rule for the calls: active = growth percent below 10; inactive = the rest.

system: MDA-MB-468 breast; assay: NCI-60 one-dose screen, 48 h (100 = growth as untreated, 0 = no growth, -100 = all killed); conditions: 10 µM unless noted

Row | Compound | growth
1 | CCNC1=CC(=O)c2ncccc2C1=O | 43.4%
2 | Oc1ccc2c(=S)cc(-c3ccc(Br)cc3)oc2c1O | -2.5% (active)
3 | O=C(Nc1ccc(F)cc1F)c1cc(I)ccc1O | -1.05% (active)
4 | CCSc1ccc(C2C(Br)C(=O)N2c2cc(OC)c(OC)c(OC)c2)cc1 (stereo not given) | 27.7%
5 | CCC(CC)n1c(=O)c(SC2=NC3C(NN2)N(CC)C(=O)N3CC)c(C(=O)O)c2ccccc21 (stereo not given) | 23%
6 | O=C(Nc1ccccc1[N+](=O)[O-])c1ccc(Cl)c(Cl)c1 | 65.7%
7 | CNCCN(C)c1ccc(Nc2cc(NC3CC3)n3ncc(C#N)c3n2)cc1NC(C)=O | -54.5% (active)
8 | CCN(CC)Cc1cc(Nc2ccnc3cc(Cl)ccc23)ccc1OC | 93.6%
9 | C=C/C(C)=C/C[C@]1(C)[C@H](C)[C@@H](OC(=O)CCC)[C@H](O)[C@@]23C(=C[C@H](OC)C[C@@H]12)[C@@H](OC(=O)CCC)O[C@H]3OC(C)=O | -69% (active)
10 | Nc1ccccc1NC(=O)CCCCC(=O)Nc1ccc2c(c1)/C(=C/c1ccc[nH]1)C(=O)N2 | 50.4%
11 | CCOC(=O)c1ccc(Nc2sc(C(=O)c3ccc(Br)cc3)c(N)c2C#N)cc1 | 1.55% (active)
12 | COc1ccc(C2=C(Br)C(=O)c3nc(C)ccc3C2=O)cc1 | 87.1%
13 | CCCCCCc1nc2c(c(C)nn2-c2ccccc2)c2c1CCCCC2 | 127%
14 | CN(C)CCC(O)(Cc1ccccc1)c1ccccc1 (stereo not given) | 110%
15 | C#CCOC(=O)/C=C/c1cn(-c2ccccc2)nc1-c1ccc(OC)cc1 | 101%
